From PubChem BioAssay (Tox21)
Where “and” joins values, the source holds several entries; their conditions need not be identical. Identical values can stand only once. Results filed as inconclusive are left out. A structure can be active in one record and inactive in another. Calls of active or inactive are those of the source. Unless noted, the call rests on the fitted dose curve.

Columns and labels:
[1] = Nuclear factor erythroid 2-related factor 2/antioxidant responsive element (Nrf2/ARE) small molecule agonists: qHTS cell viability counter screen in human keratinocytes (AID 1919968; active means well fitted curve in the direction sought with a large enough effect in the repeat runs; an effect the other way counts as inactive or inconclusive; further: nearly all actives have a fitted effect of over 55% in size)
How it was run: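 Parallel cytotoxicity read: KeratinoSens HaCaT cells, compound treatment 23 h, viability by CellTiter-Fluor fluorescence 1 h post-reagent.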

[2] = target: KiSS-1 receptor (Homo sapiens) (UniProt Q969F8); experiment: Human kisspeptin (KISS1R) small molecule agonists, calcium flux assay in KISS1R-HEK293 cells (AID 1920064; active means well fitted curve in the direction sought with a large enough effect in the repeat runs; an effect the other way counts as inactive or inconclusive)
How it was run: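 Triplicate 15-concentration series were applied to dye-loaded human KISS1R HEK293 cells, and agonist-evoked calcium fluorescence was captured for 3 min.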

[3] = G protein-coupled receptor (GPCR) small molecule agonists, calcium flux assay: HEK293 wild type cell line counter screen (AID 1920065)
How it was run: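 Non-specific calcium responders were flagged by adding DMSO-dissolved compounds to dye-loaded cells and reading 480/540 nm fluorescence each second for 3 min; ATP served as positive control.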

[4] = p53 small molecule agonists, cell-based qHTS assay with human liver microsomes (AID 1963577)
How it was run: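 Compounds act here after metabolic activation: human liver microsomes and NADPH, both at 0.5 mg/mL final, were co-added to p53RE-bla cells. Incubation ran 16 h at 37 C, followed by LiveBLAzer detection.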

[5] = p53 small molecule agonists, cell-based qHTS assay with rat liver microsomes (AID 1963578)
How it was run: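 Read-out is beta-lactamase reporter fluorescence (LiveBLAzer, 2 h, room temperature, dark) in p53RE-bla cells treated 16 h at 37 C with compound, rat liver microsomes and NADPH, both 0.5 mg/mL final.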

[6] = p53 small molecule agonists, cell-based qHTS assay with human liver microsomes: qHTS cell viability counter screen (AID 1963579); further: nearly all actives have a fitted effect of over 45% in size
How it was run: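 Cells carrying the p53 response-element beta-lactamase reporter are treated for 16 h at 37 C with test compounds in the presence of human liver microsomes and NADPH (both 0.5 mg/mL final); ATP-based CellTiter-Glo luminescence then reports viability.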

[7] = p53 small molecule agonists, cell-based qHTS assay: qHTS cell viability counter screen (AID 1963581); further: nearly all actives have a fitted effect of over 45% in size
How it was run: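 Multiplexed with the reporter read, a CellTiter-Glo step (30 min, room temperature) gauges ATP-based viability of HCT-116 p53RE-bla cells after 16 h compound incubation at 37 C.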

[8] = p53 small molecule agonists, cell-based qHTS assay (AID 1963582; active means well fitted activation curve with a large enough effect in the signal ratio in the repeat runs, not every such curve was filed as active; the % refers to the signal ratio)
How it was run: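 Beta-lactamase reporter cells (p53RE-bla) treated with compounds for 16 h at 37 C; FRET substrate, 2 h, room temperature; fluorescence intensity.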

[9] = cAMP Responsive Elements (CRE) small molecule antagonists, cell-based qHTS assay (AID 1963591; active means well fitted inhibition curve with a large enough effect in the signal ratio in the repeat runs, not every such curve was filed as active; the % refers to the signal ratio)
How it was run: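 Fluorescence intensity from cleaved LiveBLAzer B/G substrate (2 h, room temperature) quantified CRE-bla activity in HEK 293T cells exposed 3 h to compound with 0.25 uM final NKH477.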

[10] = target: Beta-2 adrenergic receptor (Homo sapiens) (UniProt P07550); experiment: Adrenergic beta2 receptor (ADRB2) small molecule antagonists, cell-based qHTS assay (AID 1963592); further: series mostly up to about 92 µM; nearly all actives have a fitted effect of over 50% in size
How it was run: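 Assay format: CHO-ADRB2 cells, 18-20hr seeding at 37C/5% CO2, then compound plus 1nM isoproterenol agonist mix for 0.5hr RT. Homogeneous time-resolved fluorescence cAMP detection after 1hr, expressed as 665/615 nm ratio.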

[11] = target: D(2) dopamine receptor (Homo sapiens) (UniProt P14416); experiment: Dopamine D2 receptor (DRD2) small molecule agonists, cell-based qHTS assay (AID 1963594); further: nearly all actives have a fitted effect of over 35% in size
How it was run: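 HEK293 cells stably expressing DRD2 were cultured 24 h at 37 C, then given Ro20-1724 (0.1 mM final) and compounds for 10 min at room temperature. NKH477 (200nM) was then added for 30 min. cAMP was read by HTRF.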

[12] = target: D(2) dopamine receptor (Homo sapiens) (UniProt P14416); experiment: Dopamine D2 receptor (DRD2) small molecule antagonists, cell-based qHTS assay (AID 1963595; active means well fitted inhibition curve with a large enough effect in the signal ratio in the repeat runs, with a control signal flat; the % refers to the signal ratio)
How it was run: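 Cells were plated and grown for 24 h at 37 °C. Ro20-1724 (0.1 mM final) went in first, then compound for 10 min. NKH477 (200 nM) with quinpirole (12 nM) followed for 30 min at RT, then HTRF detection reagents for 1 h.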

[13] = target: Gonadotropin-releasing hormone receptor (Homo sapiens) (UniProt P30968); experiment: Human gonadotropin-releasing hormone receptor (GnRHR) small molecule agonists, calcium flux assay in GnRHR-HEK293 cells (AID 1920063); further: nearly all actives have a fitted effect of over 35% in size
How it was run: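 Calcium flux, agonist mode, human GnRHR stably integrated in HEK293; dye 1 h at 37 C before compound; Ex/Em=480/540 kinetic read, 3 min; 15 concentrations, triplicate.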

[14] = p53 small molecule agonists, cell-based qHTS assay with rat liver microsomes: qHTS cell viability counter screen (AID 1963580); further: nearly all actives have a fitted effect of over 45% in size
How it was run: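 Counter screen for cytotoxicity under metabolic activation: rat liver microsomes and NADPH, 0.5 mg/mL final each, added with compounds to p53RE-bla HCT-116 cells; 16 h at 37 C, then ATP luminescence read.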

[15] = target: 5-hydroxytryptamine receptor 2A (Homo sapiens) (UniProt P28223); experiment: 5-hydroxytryptamine receptor 2A (HTR2A) small molecule antagonists, cell-based qHTS assay (AID 1963586); further: nearly all actives have a fitted effect of over 45% in size
How it was run: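 CHO cells stably expressing human HTR2A were plated for 18 h at 37 C, then loaded with calcium dye for 1 h. Compounds were preincubated 5 min at room temperature before DOI (4 nM solution) was added. Kinetic fluorescence was read for 3 min.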

[16] = target: 5-hydroxytryptamine receptor 2A (Homo sapiens) (UniProt P28223); experiment: 5-hydroxytryptamine receptor 2A (HTR2A) small molecule agonists, cell-based qHTS assay (AID 1963587); further: nearly all actives have a fitted effect of over 30% in size
How it was run: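 HTR2A-CHO cells, plated 18 h at 37 C/5% CO2, dye-loaded 1 h at 37 C; compounds in DMSO added by pin tool (agonist mode). Intracellular calcium flux read as kinetic fluorescence on FDSS over 2 min at 1 s intervals.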

[17] = target: Muscarinic acetylcholine receptor M1 (Homo sapiens) (UniProt P11229); experiment: Cholinergic receptor muscarinic 1 (CHRM1) small molecule antagonists, cell-based qHTS assay (AID 1963588); further: nearly all actives have a fitted effect of over 40% in size; further: potency means the concentration at half of the fitted maximal effect
How it was run: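 Compounds were tested at 15 concentrations in three independent runs. Dye-loaded CHRM1-CHO cells were exposed 5 min at room temperature before stimulation by acetylcholine added at 50nM. Intracellular calcium was read kinetically on FDSS for 3 min.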

[18] = target: Muscarinic acetylcholine receptor M1 (Homo sapiens) (UniProt P11229); experiment: Cholinergic receptor muscarinic 1 (CHRM1) small molecule agonists, cell-based qHTS assay (AID 1963589); further: nearly all actives have a fitted effect of over 35% in size
How it was run: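 qHTS, 15-point titration, 3 independent runs: compounds pin-transferred onto dye-loaded CHRM1-CHO cells (human M1), calcium fluorescence followed every second to detect agonism.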

[19] = cAMP Responsive Elements (CRE) small molecule agonists, cell-based qHTS assay (AID 1963590)
How it was run: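 Quantitative HTS for CRE agonists: HEK 293T CRE-bla cells, overnight plating, 3 h compound incubation at 37 C/5% CO2, then 2 h room-temperature LiveBLAzer B/G FRET substrate loading.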

[20] = target: Beta-2 adrenergic receptor (Homo sapiens) (UniProt P07550); experiment: Adrenergic beta2 receptor (ADRB2) small molecule agonists, cell-based qHTS assay (AID 1963593);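 further: CHO cells stably overexpressing human ADRB2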
How it was run: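 CHO cells stably over-expressing ADRB2 were plated overnight at 37C, then dosed with compounds plus a stimulation mix containing 100uM IBMX and 25uM Ro-20-1724 for 0.5hr at room temperature. cAMP was measured by HTRF competition, 1hr.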

Measured: Potency

Beta-2 adrenergic receptor (Homo sapiens), sequence (P07550 whole entry, looked up): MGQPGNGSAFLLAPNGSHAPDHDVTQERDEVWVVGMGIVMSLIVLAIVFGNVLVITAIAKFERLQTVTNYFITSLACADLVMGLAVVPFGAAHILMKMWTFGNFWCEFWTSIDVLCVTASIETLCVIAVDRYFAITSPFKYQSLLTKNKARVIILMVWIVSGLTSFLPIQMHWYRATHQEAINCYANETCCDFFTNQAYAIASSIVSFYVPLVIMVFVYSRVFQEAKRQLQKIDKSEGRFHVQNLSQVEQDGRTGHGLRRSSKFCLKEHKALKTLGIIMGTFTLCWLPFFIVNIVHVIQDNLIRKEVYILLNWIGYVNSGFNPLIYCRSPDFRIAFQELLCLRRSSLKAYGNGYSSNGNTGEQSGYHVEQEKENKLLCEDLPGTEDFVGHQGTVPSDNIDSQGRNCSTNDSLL
5-hydroxytryptamine receptor 2A (Homo sapiens), sequence (P28223 whole entry, looked up): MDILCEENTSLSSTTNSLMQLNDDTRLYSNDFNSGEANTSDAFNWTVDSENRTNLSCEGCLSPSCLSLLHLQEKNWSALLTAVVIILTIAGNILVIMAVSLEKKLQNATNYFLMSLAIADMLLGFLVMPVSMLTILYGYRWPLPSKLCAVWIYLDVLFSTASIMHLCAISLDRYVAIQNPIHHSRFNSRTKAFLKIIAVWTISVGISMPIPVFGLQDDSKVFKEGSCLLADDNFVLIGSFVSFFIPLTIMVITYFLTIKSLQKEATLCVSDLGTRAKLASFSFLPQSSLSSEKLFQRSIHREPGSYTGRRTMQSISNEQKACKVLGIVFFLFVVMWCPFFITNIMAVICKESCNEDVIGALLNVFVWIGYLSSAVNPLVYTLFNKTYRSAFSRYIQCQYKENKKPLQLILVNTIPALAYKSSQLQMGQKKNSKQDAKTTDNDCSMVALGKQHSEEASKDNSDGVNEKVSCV
D(2) dopamine receptor (Homo sapiens), sequence (P14416 whole entry, looked up): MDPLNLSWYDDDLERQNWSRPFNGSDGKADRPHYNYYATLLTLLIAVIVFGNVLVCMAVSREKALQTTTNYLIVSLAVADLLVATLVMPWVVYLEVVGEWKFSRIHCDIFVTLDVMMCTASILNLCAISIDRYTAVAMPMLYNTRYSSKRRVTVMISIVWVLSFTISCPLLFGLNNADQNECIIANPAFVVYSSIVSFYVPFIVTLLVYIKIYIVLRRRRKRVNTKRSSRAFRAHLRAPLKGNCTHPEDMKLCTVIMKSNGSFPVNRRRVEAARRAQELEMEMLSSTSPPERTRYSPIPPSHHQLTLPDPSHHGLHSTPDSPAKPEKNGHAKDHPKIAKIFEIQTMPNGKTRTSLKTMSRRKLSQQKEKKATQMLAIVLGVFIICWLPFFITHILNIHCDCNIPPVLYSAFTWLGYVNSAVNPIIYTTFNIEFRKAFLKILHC
KiSS-1 receptor (Homo sapiens), sequence (Q969F8 whole entry, looked up): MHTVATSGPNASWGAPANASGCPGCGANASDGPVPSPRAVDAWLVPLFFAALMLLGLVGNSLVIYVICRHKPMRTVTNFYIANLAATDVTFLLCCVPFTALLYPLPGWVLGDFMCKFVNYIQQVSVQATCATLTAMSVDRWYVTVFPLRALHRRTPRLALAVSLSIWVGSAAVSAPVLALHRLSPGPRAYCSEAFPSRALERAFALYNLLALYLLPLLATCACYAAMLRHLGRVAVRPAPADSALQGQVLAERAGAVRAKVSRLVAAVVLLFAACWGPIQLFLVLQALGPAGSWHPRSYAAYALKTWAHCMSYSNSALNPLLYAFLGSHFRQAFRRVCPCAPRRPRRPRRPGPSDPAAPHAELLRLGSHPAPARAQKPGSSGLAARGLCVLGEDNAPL
Muscarinic acetylcholine receptor M1 (Homo sapiens), sequence (P11229 whole entry, looked up): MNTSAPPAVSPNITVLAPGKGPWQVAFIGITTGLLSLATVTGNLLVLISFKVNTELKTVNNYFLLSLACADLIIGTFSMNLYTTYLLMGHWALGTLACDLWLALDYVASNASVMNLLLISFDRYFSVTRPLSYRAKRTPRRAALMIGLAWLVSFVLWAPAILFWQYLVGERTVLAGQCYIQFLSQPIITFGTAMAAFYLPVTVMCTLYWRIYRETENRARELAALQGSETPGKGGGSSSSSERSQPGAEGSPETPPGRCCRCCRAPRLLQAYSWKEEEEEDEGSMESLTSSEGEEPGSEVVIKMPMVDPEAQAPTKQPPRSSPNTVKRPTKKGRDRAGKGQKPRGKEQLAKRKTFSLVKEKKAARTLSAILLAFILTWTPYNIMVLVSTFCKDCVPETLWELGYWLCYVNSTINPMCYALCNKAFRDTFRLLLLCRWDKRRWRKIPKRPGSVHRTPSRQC
Gonadotropin-releasing hormone receptor (Homo sapiens), sequence (P30968 whole entry, looked up): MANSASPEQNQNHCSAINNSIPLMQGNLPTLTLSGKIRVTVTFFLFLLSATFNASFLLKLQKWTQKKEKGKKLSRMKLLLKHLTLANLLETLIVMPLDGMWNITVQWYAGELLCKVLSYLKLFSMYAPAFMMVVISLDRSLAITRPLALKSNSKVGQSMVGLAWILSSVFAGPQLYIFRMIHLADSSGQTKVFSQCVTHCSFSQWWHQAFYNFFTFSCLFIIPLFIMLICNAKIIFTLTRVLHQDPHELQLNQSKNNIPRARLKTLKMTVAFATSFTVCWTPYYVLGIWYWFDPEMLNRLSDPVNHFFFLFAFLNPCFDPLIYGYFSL

CC1(C)O[C@@H]2C[C@H]3[C@@H]4CCC5=CC(=O)C=C[C@]5(C)[C@@]4(F)[C@@H](O)C[C@]3(C)[C@]2(C(=O)CO)O1
not listed: [13] | [14] | [15] | [16] | [17] | [18] | [19] | [20]
inactive: all other assays above

OC[C@]1(O)OC[C@@H](O)[C@H](O)[C@@H]1O
inactive: all assays above

CN(C)CCC(c1ccccc1)c1ccccn1 (stereo not drawn)
inactive and 3.26 µM (active): [17]
inactive: all other assays above

O=CCCCC=O
inactive: all assays above

Cc1cccc(C(=O)O)c1
not listed: [20]
inactive: all other assays above

O=[N+]([O-])c1cccc(Cl)c1
inactive: all assays above

Brc1ccc(Br)c(Br)c1
not listed: [13] | [15] | [20]
inactive: all other assays above
